B2AR ag: activates human beta-2 adrenergic receptor causing internalization; P07550; Am2.2-beta2AR cells, FAP receptor internalization, flow cytometry; response, % (test concentration not listed); 0.43% of 340,000 active; AID 504454;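 active means response above a set limit, near 3 SD of response in nonfluorescent compounds, cut at about 42% in these data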
Target sequence (P07550 whole entry, looked up): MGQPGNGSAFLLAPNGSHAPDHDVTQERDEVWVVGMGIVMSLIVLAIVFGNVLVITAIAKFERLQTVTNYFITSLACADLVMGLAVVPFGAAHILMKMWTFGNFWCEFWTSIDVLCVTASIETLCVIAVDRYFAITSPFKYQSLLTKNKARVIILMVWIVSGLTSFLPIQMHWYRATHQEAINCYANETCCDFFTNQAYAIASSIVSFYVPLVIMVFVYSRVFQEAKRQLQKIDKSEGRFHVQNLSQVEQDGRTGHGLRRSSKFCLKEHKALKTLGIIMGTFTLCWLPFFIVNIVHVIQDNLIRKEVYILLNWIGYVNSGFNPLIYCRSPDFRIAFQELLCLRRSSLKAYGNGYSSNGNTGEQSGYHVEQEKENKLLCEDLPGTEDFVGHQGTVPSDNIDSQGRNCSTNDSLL
PfHsp90 yeast 2: growth inhibition of yeast expressing Plasmodium Hsp90; S. cerevisiae expressing PfHsp90, BacTiter-Glo ATP, 48 h; yeast lacking PDR1 and PDR3 efflux regulators; inhibition, % at 9.4 µM; 0.32% of 310,000 active; AID 504621;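 active means every replicate shows inhibition above about 80%, whatever the replicate mean, limit read from the data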;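 further: 0% = DMSO neutral controls and 100% = 20 µM radicicol positive controls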
TIM10 inh: TIM10 yeast growth inhibition; S. cerevisiae TIM10 strain growth, BacTiter-Glo luminescence, 24 h; inhibition, % at 10 µM; 1.4% of 330,000 active; AID 463195;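 active means inhibition of 40% or more at the single tested concentration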;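 further: wild-type TIM10 isogenic control strain grown at permissive 25 °C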
tim10-1 inh: tim10-1 yeast growth inhibition; inhibition, % at 20 µM; S. cerevisiae tim10-1 ts strain growth, BacTiter-Glo, 24 h; 2.2% of 330,000 active; AID 463190;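 active means inhibition of at least 40%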;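 further: mutant grown at 25 °C; 0% = DMSO wells with yeast and 100% = wells holding no yeast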
tim23-1 inh: inhibits growth of tim23-1 mutant yeast; S. cerevisiae tim23-1 growth, BacTiter-Glo luminescence, 24 h; inhibition, % at 20 µM; 1.3% of 330,000 active; AID 463212;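 active means growth inhibition of the mutant yeast at or above 50%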;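 further: temperature-sensitive mutant grown at 25 °C; plate controls were DMSO-treated mutant yeast for no effect and medium wells lacking yeast for full effect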
tim10-1 confirm: confirmation of tim10-1 mutant yeast growth inhibitors. shares compounds with tim10-1 inh. S. cerevisiae tim10-1 ts strain growth, BacTiter-Glo, 24 h. inhibition, % at 20 µM. 56% of 7,400 active. AID 463213;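 active means inhibition of yeast growth at or above a set limit in either of two repeat tests at 20 µM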;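 further: tim10-1 mutant grown at permissive 25 °C to find synthetic lethal compounds; 0% = DMSO yeast wells and 100% = medium wells without yeast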
tim10 confirm: TIM10 yeast growth inhibition, confirmed; inhibition, % at 10 µM; 63% of 4,600 active; shares compounds with TIM10 inh; S. cerevisiae tim10 strain growth, BacTiter-Glo luminescence, 24 h;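 active means inhibition of yeast growth at or above a set limit in either of two replicates at 10 µM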;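 further: this counterscreen used the strain with wild-type TIM10; 0% = yeast with DMSO and 100% = medium wells lacking yeast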
tim23-1 confirm: tim23-1 yeast growth inhibition, confirmed; inhibition, % at 20 µM; 83% of 4,400 active; shares compounds with tim23-1 inh; S. cerevisiae tim23-1 growth, BacTiter-Glo luminescence, 24 h;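 active means inhibition above about 39% in either of two replicate wells at 20 µM, limit read from the data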;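 further: temperature-sensitive tim23-1 mutant grown at 25 °C; 0% = DMSO wells with yeast and 100% = medium wells without yeast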
An asterisk follows results filed as active; . = no result given. Only some compounds are listed: those with a hit (about 3.8% of all), similar ones and a draw of the others.

SMILES	B2AR ag	PfHsp90 yeast 2	TIM10 inh	tim10-1 inh	tim23-1 inh	tim10-1 confirm	tim10 confirm	tim23-1 confirm
CN1CCN(C(=O)c2cc(COc3c(F)cccc3F)on2)CC1c1ccccc1 (stereo unspecified)	2.3	109.7*	52.0*	41.5*	62.7*	21.0	53.0*	50.0*
CCOC(=O)N=Nc1c2ccccc2c2nc3no[nH]c3nc12	26.3	107.7*	86.0*	76.1*	55.2*	80.7*	95.8*	81.2*
CCOc1ccccc1C(=O)Nc1cc2c(cc1N1CCCC1)n(CC)c(=O)n2CC	31.1	-76.7	9.7	48.1*	56.8*	4.6	.	50.6*
CC1=CC(C)(C)N(C(=O)CN2C(=O)c3ccccc3C2=O)c2ccccc21	-2.9	15.8	40.4*	42.7*	60.2*	28.5	18.2	51.0*
CCOc1ccc2nc(NC(=O)c3ccoc3C)sc2c1	10.8	78.6*	67.7*	75.5*	80.2*	76.1*	68.8*	84.8*
Cc1ccc(S(=O)(=O)NN2C(=O)/C(=C/c3cccc(F)c3)SC2=S)cc1	4.5	-65.4	40.2*	46.6*	70.7*	28.3	40.4*	-23.9
O=C(Oc1ccccc1C(=S)N1CCOCC1)c1ccc([N+](=O)[O-])cc1[N+](=O)[O-]	5.3	5.9	45.1*	56.4*	53.8*	48.5*	48.7*	52.0*
COc1ccc(C(=O)Nc2ccccc2)cc1NC(=O)c1ccc([N+](=O)[O-])cc1	-0.6	18.3	-6.2	-34.5	8.8	.	.	.
CCOc1ccc2nc(NC(=O)c3ccccn3)sc2c1	24.1	21.4	16.0	10.6	-0.3	.	.	.
CC(=O)Oc1ccc2occ(C(=O)c3cccs3)c2c1	-4.6	-6.5	29.4	-29.1	0.2	.	.	.
Cc1cc(Nc2nc3ccccc3nc2Cl)n(-c2ccccc2)n1	-13.0	-16.9	30.9	40.0	37.8	22.7	.	.
Cc1cccc(N2CCN(C(=S)c3ccc4c(c3)OCO4)CC2)c1	-2.7	.	.	.	.	.	.	.
Cc1cc(C)c2cc(C)c(SCC(=O)NCc3ccco3)nc2c1	-2.8	-12.8	31.8	43.8*	50.2*	43.0*	.	56.0*
Cc1ccccc1-n1ncc2c([N+](=O)[O-])cc([N+](=O)[O-])cc21	-2.6	20.0	68.3*	48.0*	77.3*	35.2*	75.3*	15.7
COc1ccc(S(=O)(=O)N(C)C)cc1NC(=O)CCNC(=O)c1ccco1	-0.1	15.6	7.3	-29.1	5.7	.	.	.
O=C(CSc1nnc(CNC(=O)c2ccco2)o1)Nc1ccc(Br)cc1	-3.0	-4.0	9.7	2.5	2.5	.	.	.
COc1ccc(-c2csc(NC(=O)c3cccs3)c2C(=O)O)cc1OC	-5.9	1.2	13.9	-11.6	2.9	.	.	.
COCCN(C(=O)c1ccc(N(C)S(=O)(=O)c2ccc(C)cc2)cc1)c1c(N)n(CC(C)C)c(=O)[nH]c1=O	-3.5	.	.	.	.	.	.	.
Cc1oc2c(c1C(=O)N1CCC(C)CC1)C(=O)c1ccccc1C2=O	.	.	44.8*	52.2*	73.7*	42.8*	39.5*	66.8*
CCN(Cc1ccccc1)C(c1ccccn1)c1nnnn1C(C)(C)CC (stereo unspecified)	0.8	-1.1	51.9*	42.5*	66.0*	46.8*	51.4*	54.8*
O=C1ON(Cc2ccccc2)C(c2ccccc2)N1c1ccccc1 (stereo unspecified)	-4.1	-4.2	.	.	.	.	.	.
CCC(CC)=NNc1ccc(S(N)(=O)=O)cc1[N+](=O)[O-]	-5.7	1.2	6.6	7.0	11.1	.	.	.
Nc1nc(-c2ccc3c(c2)CCCC3)cs1	-1.1	2.8	32.3	59.0*	51.5*	44.5*	.	53.7*
COc1ccc(-c2cccc(C3CC=CC4C3C(=O)N(Cc3ccccc3)C4c3ccc(OC)c(Cl)c3)c2)cc1 (stereo unspecified)	6.5	-9.2	67.0*	49.2*	58.2*	36.8*	22.6	61.7*
Oc1ccccc1CNc1cnc2ccccc2c1	-0.6	-7.7	8.9	13.0	10.4	.	.	.
SMILES	B2AR ag	PfHsp90 yeast 2	TIM10 inh	tim10-1 inh	tim23-1 inh	tim10-1 confirm	tim10 confirm	tim23-1 confirm
O=C(Nc1nc(-c2cccs2)c(C(=O)C(F)(F)F)s1)c1ccco1	-24.2	2.2	55.6*	55.6*	62.4*	72.8*	58.8*	78.8*
CCN(CC)c1nc(C(N)=O)cc(-c2ccccc2)n1	-12.3	-7.4	48.4*	63.1*	66.9*	61.1*	14.8	73.8*
O=C1CC(N2CCC(c3nc4ccccc4o3)CC2)C(=O)N1c1ccc(F)cc1 (stereo unspecified)	-6.7	-5.9	12.7	7.9	17.7	.	.	.
Cc1nc(N2CCN(Cc3ccc(Cl)cc3)CC2)c2oc3ccccc3c2n1	5.9	-24.8	42.0*	53.0*	53.6*	36.4*	49.0*	43.4*
O=C(COC(=O)c1ccc([N+](=O)[O-])s1)NCc1ccccc1	10.4	9.3	54.1*	41.2*	51.1*	40.5*	31.5*	32.6
CC1(C)CC(=NOC(=O)c2ccccc2)CC(C)(C)N1O	22.6	-13.9	58.3*	57.8*	67.8*	61.2*	70.0*	78.4*
CC1CCN(C2=NC(=O)/C(=C/c3ccccc3F)S2)CC1	4.1	22.2	13.1	45.9*	52.4*	35.4*	.	53.1*
O=C(/C=C/c1ccccc1)Nc1scc(-c2ccccc2)c1C(=O)O	-2.9	24.6	.	.	.	.	.	.
CN(C)/C=N/C(=S)Nc1ccccc1Cl	4.7	-10.4	7.9	-1.4	5.3	.	.	.
CC(=O)NCCNC(=O)c1ccc(CSc2nc3ccccc3s2)cc1	-7.2	.	2.8	4.4	15.1	.	.	.
COc1cc(C(=O)O[C@H]2CC(C)=CC[C@@]3(C)CC[C@@](O)(C(C)C)[C@H]23)ccc1O	6.2	-27.3	29.0	50.2*	54.3*	39.5*	.	57.3*
N#C/C(=C\c1cccc(NC(=O)c2ccccc2Cl)c1)C(=O)NCCc1ccccc1	43.1*	-121.3	57.0*	66.1*	60.0*	61.3*	3.8	57.0*
CCc1nc2ccccc2c2nc3ccccc3n12	-6.4	3.4	44.1*	58.8*	51.2*	46.5*	22.1	48.5*
COc1ccc(C(=S)N2CCNCC2)cc1	7.0	8.9	10.8	-4.4	2.6	.	.	.
O=C(NC(=S)NCc1ccccc1)c1cccs1	-24.3	-0.5	34.7	50.7*	61.5*	43.4*	.	52.0*
